About 2,000 (36%) of roughly 5,500 compounds were called active. Another 18% or so got no clear call; they are omitted. No stated cut-off is given here; in the data, active means normalized growth mostly below about 0.91 (no sharp cut-off); inconclusive means no clear call, values can overlap the other calls; inactive means mostly above about 0.92. This is one part of the list.
Test: chemical genetic growth profiling, strain panel (AID 1159580);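 further: tested at 20 µM; growth read once vehicle control cultures reached saturation at 30 °C; 1 = growth at the plate median or of vehicle wells; lower values mean less growth of the strain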
Conditions: S. cerevisiae deletion strains, growth OD
[1] = locus YCL061C, strain MRC1, hits give low values

Measured: normalized growth

CCOC(=O)c1c(C)c(Cl)c(O)c(Cl)c1O
active: locus YAL021C, strain ccr4, hits give low values 0.682 | locus YAL026C, strain drs2, hits give low values 0.469 | locus YAL030W, strain snc1, hits give low values 0.692 | locus YBL061C, strain skt5, hits give low values 0.637 | locus YBR009C, strain hhf1, hits give low values 0.407 | locus YBR023C, strain chs3, hits give low values 0.589 | locus YBR171W, strain sec66, hits give low values 0.619 | locus YBR231C, strain swc5, hits give low values 0.469 | locus YBR279W, strain paf1, hits give low values 0.686 | locus YCL011C, strain gbp2, hits give low values 0.499 | locus YCL016C, strain dcc1, hits give low values 0.495 | [1] 0.408 | locus YCL069W, strain vba3, hits give low values 0.407 | locus YCR088W, strain abp1, hits give low values 0.517 | locus YDL005C, strain med2, hits give low values 0.76 | locus YDL040C, strain nat1, hits give low values 0.663 | locus YDR001C, strain nth1, hits give low values 0.516 | locus YDR069C, strain doa4, hits give low values 0.72 | locus YDR137W, strain rgp1, hits give low values 0.266 | locus YDR159W, strain sac3, hits give low values 0.459 | locus YDR195W, strain ref2 0.697 | locus YDR297W, strain sur2, hits give low values 0.677 | locus YDR334W, strain swr1, hits give low values 0.361 | locus YDR335W, strain msn5, hits give low values 0.517 | locus YDR392W, strain spt3, hits give low values 0.0936 | locus YEL003W, strain gim4, hits give low values 0.397 | locus YEL037C, strain rad23, hits give low values 0.666 | locus YEL061C, strain CIN8 (second series), hits give low values 0.171 | locus YER015W, strain faa2, hits give low values 0.652 | locus YER016W, strain bim1, hits give low values 0.559 | locus YER111C, strain swi4, hits give low values 0.189 | locus YER155C, strain BEM2 (second series), hits give low values 0.15 | locus YFR010W, strain ubp6, hits give low values 0.696 | locus YGL167C, strain pmr1, hits give low values 0.67 | locus YGL173C, strain kem1, hits give low values 0.512 | locus YGL227W, strain vid30, hits give low values 0.188 | locus YGL240W, strain doc1, hits give low values 0.375 | locus YGL253W, strain hxk2, hits give low values 0.254 | locus YHR013C, strain ard1, hits give low values 0.634 | locus YHR027C, strain rpn1, hits give low values 0.719 | locus YHR142W, strain chs7, hits give low values 0.245 | locus YJL092W, strain hpr5, hits give low values 0.456 | locus YJL095W, strain BCK1 (second series), hits give low values 0.292 | locus YJL115W, strain asf1, hits give low values 0.667 | locus YJL129C, strain trk1, hits give low values 0.261 | locus YJL154C, strain vps35, hits give low values 0.702 | locus YJL164C, strain tpk1, hits give low values 0.467 | locus YJL166W, strain qcr8, hits give low values 0.448 | locus YJL187C, strain SWE1, hits give low values 0.61 | locus YKL160W, strain elf1, hits give low values 0.454 | locus YKR026C, strain gcn3, hits give low values 0.697 | locus YKR091W, strain srl3, hits give low values 0.677 | locus YLL001W, strain dnm1, hits give low values 0.563 | locus YLL026W, hits give low values 0.436 | locus YLL041C, strain sdh2, hits give low values 0.635 | locus YLR027C, strain aat2, hits give low values 0.517 | locus YLR221C, strain rsa3, hits give low values 0.398 | locus YLR258W, strain gsy2, hits give low values 0.561 | locus YLR262C, strain YPT6 (second series), hits give low values 0.277 | locus YLR320W, strain mms22, hits give low values 0.27 | locus YLR342W, strain FKS1, hits give low values 0.369 | locus YLR357W, strain rsc2, hits give low values 0.64 | locus YLR370C, strain arc18, hits give low values 0.701 | locus YLR384C, strain iki3, hits give low values 0.681 | locus YML120C, strain ndi1, hits give low values 0.409 | locus YMR058W, strain fet3, hits give low values 0.429 | locus YMR125W, strain sto1, hits give low values 0.259 | locus YMR129W, hits give low values 0.651 | locus YMR205C, strain PFK2, hits give low values 0.283 | locus YMR231W, strain pep5, hits give low values 0.361 | locus YNL071W, strain lat1, hits give low values 0.127 | locus YNL209W, strain ssb2, hits give low values 0.753 | locus YNL248C, strain rpa49, hits give low values 0.645 | locus YNL322C, strain KRE1 (second series), hits give low values 0.783 | locus YNR049C, strain mso1, hits give low values 0.432 | locus YOR001W, strain rrp6, hits give low values 0.4 | locus YOR070C, strain gyp1, hits give low values 0.499 | locus YOR080W, strain dia2, hits give low values 0.701 | locus YOR083W, strain WHI5, hits give low values 0.608 | locus YOR106W, strain vam3, hits give low values 0.459 | locus YOR265W, strain rbl2, hits give low values 0.676 | locus YOR270C, strain vph1, hits give low values 0.214 | locus YOR290C, strain snf2, hits give low values 0.424 | locus YPL051W, strain arl3, hits give low values 0.414 | locus YPL078C, strain atp4, hits give low values 0.391 | locus YPL106C, strain sse1, hits give low values 0.568 | locus YPL240C, strain hsp82, hits give low values 0.492

CCOC(=O)c1[nH]c(Cc2[nH]c(C(=O)OCC)c(C)c2C)c(C)c1C
inactive: locus YAL013W, strain DEP1, hits give low values 1 | locus YBR229C, strain ROT2, hits give low values 1.02 | [1] 1.02 | locus YDL101C, strain DUN1, hits give low values 1.03 | locus YDL134C, strain PPH21, hits give low values 1.01 | locus YDR150W, strain NUM1, hits give low values 0.978 | locus YEL061C, strain CIN8, hits give low values 1.01 | locus YGR078C, strain PAC10, hits give low values 1.02 | locus YHR030C, strain SLT2, hits give low values 1.06 | locus YHR087W, strain rtc3, hits give low values 1.01 | locus YJR043C, strain POL32, hits give low values 1.04 | locus YKL190W, strain CNB1, hits give low values 1.01 | locus YLR039C, strain RIC1, hits give low values 0.981 | locus YLR058C, strain SHM2 (second series), hits give low values 1.02 | locus YLR085C, strain ARP6, hits give low values 1.01 | locus YLR262C, strain YPT6, hits give low values 0.981 | locus YML094W, strain GIM5, hits give low values 0.988 | locus YMR219W, strain ESC1, hits give low values 1.01 | locus YMR263W, strain SAP30, hits give low values 1.02 | locus YMR307W, strain GAS1, hits give low values 0.948 | locus YNL153C, strain GIM3, hits give low values 1.02 | locus YNL298W, strain CLA4 (second series), hits give low values 1.04 | locus YNL322C, strain KRE1, hits give low values 1 | locus YNR030W, strain Alg12, hits give low values 1.04 | locus YPL055C, strain LGE1, hits give low values 0.994 | locus YPL241C, strain CIN2, hits give low values 1.01 | locus YPR135W, strain CTF4, hits give low values 1.08
